An excerpt weighted towards active compounds, which were near 5.3% of everything screened.
BAZ2B inh = inhibitors of human BAZ2B bromodomain; Q9UIF8; AlphaScreen BAZ2B-H3K14Ac peptide displacement; Potency, µM (titrated, usually from 114 µM), hits mostly inhibitors; 360,000 tested, 4.4% active; AID 504333; also: nearly all actives have a fitted effect of over 60% in size
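Multi-concentration screen (max 110 uM) measuring displacement of acetylated histone H3 peptide from BAZ2B by AlphaScreen, using 50 nM protein, 50 nM peptide and 10 ug/mL streptavidin donor plus Ni-chelate acceptor beads.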
HP1b chromo inh = blocks HP1-beta chromodomain binding to methylated histone tails | Potency, µM (top dose mostly 114 µM), actives largely listed as inhibitors | P83916 | 390,000 tested, 0.56% active | AlphaScreen HP1-beta / biotin-H3K9me3 peptide binding; also: nearly all actives have a fitted effect of over 70% in size
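AlphaScreen: HP1-beta (50 nM) preformed 30 min with biotin-H3(1-18)K9me3 peptide (50 nM) in PBS pH 7.4, 0.01% Tween-20. Compound added for 30 min at RT, then streptavidin donor/nickel chelate acceptor beads (10 ug/mL) for 30 min.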
CtBP-E1A inh = inhibitors of CtBP/E1A interaction. AlphaScreen GST-E1A/His-CtBP binding, 1536-well; stronger effect = lower value. activity change, % (concentration not given with the values). 340,000 tested, 0.49% active. AID 651724; in the data active = activity change below about -65%; inconclusive = mostly about -30% to -63%
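GST-E1A and His-tagged CtBP (125 nM each as 5X stock) were preincubated with pin-transferred compound for 2 h at 37 °C in the dark, then glutathione donor and nickel acceptor beads were added for 1 h before AlphaScreen reading.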
Six1-Eya2 inh = blocks human Six1 binding to Eya2; Q15475+O00167; AlphaScreen GST-Six1/His-Eya2 binding, biochemical; stronger effect = lower value; activity change, % (no concentration beside the values); 360,000 tested, 0.56% active; in the data active = activity change below about -65%; inconclusive = mostly about -30% to -63%
Target sequence (O00167 whole entry, looked up): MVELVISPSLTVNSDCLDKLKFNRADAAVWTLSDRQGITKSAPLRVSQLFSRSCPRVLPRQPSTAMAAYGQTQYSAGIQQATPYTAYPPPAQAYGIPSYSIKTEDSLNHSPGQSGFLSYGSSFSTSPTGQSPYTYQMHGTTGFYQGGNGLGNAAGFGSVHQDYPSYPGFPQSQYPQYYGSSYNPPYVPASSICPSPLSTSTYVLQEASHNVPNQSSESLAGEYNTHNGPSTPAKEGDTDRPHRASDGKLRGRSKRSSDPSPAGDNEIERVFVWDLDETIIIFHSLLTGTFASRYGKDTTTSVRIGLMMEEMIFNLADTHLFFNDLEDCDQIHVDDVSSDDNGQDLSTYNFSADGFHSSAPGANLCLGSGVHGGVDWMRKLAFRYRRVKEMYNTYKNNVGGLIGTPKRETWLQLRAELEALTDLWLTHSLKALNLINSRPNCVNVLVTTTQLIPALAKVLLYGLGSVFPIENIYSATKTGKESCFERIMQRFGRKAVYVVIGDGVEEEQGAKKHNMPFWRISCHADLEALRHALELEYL
Target sequence (Q15475 whole entry, looked up): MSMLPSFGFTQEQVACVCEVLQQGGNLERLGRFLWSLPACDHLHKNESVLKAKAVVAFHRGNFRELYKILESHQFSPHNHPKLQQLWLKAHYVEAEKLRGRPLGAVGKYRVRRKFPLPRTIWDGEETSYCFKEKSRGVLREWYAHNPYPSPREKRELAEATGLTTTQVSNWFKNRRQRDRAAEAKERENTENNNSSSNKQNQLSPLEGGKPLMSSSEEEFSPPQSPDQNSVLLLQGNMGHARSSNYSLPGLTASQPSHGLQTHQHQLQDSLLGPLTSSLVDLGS
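Homogeneous AlphaScreen proximity assay pairing GST-Six1 with His-tagged Eya2 (added as 5X mix: 250 nM and 500 nM) in 50 mM Tris pH 8.0, 300 mM NaCl, 1 mM TCEP. Glutathione donor and nickel acceptor beads; 1 h, 37 °C, dark.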
JMJD2A Tudor = JMJD2A Tudor domain (human) inhibition; O75164; AlphaScreen JMJD2A-Tudor / H3K4me3 peptide binding; 390,000 tested, 4.4% active; Potency, µM (highest dose often 114 µM), usual class: inhibitors; also: nearly all actives have a fitted effect of over 50% in size
TDP1 block = blocks human tyrosyl-DNA phosphodiesterase 1; recombinant TDP1, AlphaScreen DNA substrate cleavage; Potency, µM (top dose mostly 130 µM), actives largely listed as inhibitors; 350,000 tested, 0.28% active; AID 485290; also: nearly all actives have a fitted effect of over 40% in size
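Compounds were preincubated with Tdp1 (1 nM final) for 15 min at room temperature before substrate (15 nM final) started a 5 min reaction; beads (10 ug/ml final) were then added for 10 min before AlphaScreen detection.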
Numbers stand for hits; . = inactive; ? = inconclusive; / = no result shown; [ ] = remark or other dose. Unless noted, calls follow the shape of the dose curve; as a rule, active = well fitted inhibition curve with a large enough effect; inconclusive = small, poorly fitted or top-dose-only effect; inactive = no such curve, though single readings can be large or run the other way.

SMILES	BAZ2B inh	HP1b chromo inh	CtBP-E1A inh	Six1-Eya2 inh	JMJD2A Tudor	TDP1 block
Cc1ccc(NC(=S)NCCc2c[nH]c3ccccc23)c(C)c1	35.5µM	.	/	.	?	.
COc1ccccc1N=c1scc(-c2ccc3c(c2)NC(=O)CO3)n1CC1CCCO1 (stereo not drawn)	45µM	?	.	.	?	.
COc1ccc(C2c3c(-c4ccccc4)n[nH]c3C(=O)N2c2ccc(C(=O)O)cc2)c(OC)c1 (stereo not drawn)	/	.	/	/	.	.
COc1cc(CN(C)CCc2ccccn2)cc(OC)c1OC	20µM	?	.	.	7.94µM	.
CCN(CC)c1ccc(NC(=O)Cn2ncc3c(C)n(Cc4ccccc4F)c(C)c3c2=O)c(C)c1	.	.	.	.	.	.
COc1ccc(N2CCN(C(=O)c3oc4ccccc4c3C)CC2)cc1	/	?	.	.	40µM	.
c1coc(-c2nc3cc4ccccc4cc3nc2-c2ccco2)c1	/	7.94µM	/	/	7.94µM	?
C#CCCCO/N=C1/C[C@@H](O)[C@@H](O)[C@@H]2[C@@H]3C(=O)N(Cc4ccc5c(c4)OCO5)C(=O)[C@H]3CC[C@@H]12	/	/	/	/	/	.[21 µM]
CNC(=S)N(CCc1c(C)[nH]c2ccc(Cl)cc12)Cc1cc(OC)c(OC)c(OC)c1	?	.	.	.	?	.
Cc1ccc(-n2c(=O)c3c(C)c(C(=O)N(C)C)sc3n(CC(=O)N(C)c3ccccc3)c2=O)cc1C	.	.	/	/	.	.
O=C(NCc1cccc(F)c1)C1CCN(c2nn3cc(-c4ccc(F)cc4)nc3s2)CC1	.	.	/	/	.	.
c1ccc2c(C[C@@H]3CNCCN3CC3CCCCC3)cccc2c1	40µM	.	.	.	?	.
CC(=O)c1ccc(-n2c(CCC(=O)O)ccc2-c2ccccc2)cc1	.	.	/	.	.	/
COC(=O)c1cccc(-n2c(C)cc(C=O)c2C)c1	?	.	.	.	.	.
COc1ccc(N2CCN(C(=O)NC3CCCCC3)CC2)cc1	.	.	.	.	.	.
Cc1ccc(CN2COc3c(Cl)cc4c(-c5ccccc5)cc(=O)oc4c3C2)cc1	.	.	/	/	.	.
CC(C)(C)OC(=O)N/N=C/c1cccn1-c1ccc([N+](=O)[O-])cc1	?	?	?	.	?	.
Cc1cc(Cl)cc(C)c1OCCNCc1ccccc1	71µM	?	.	.	0.79µM	/
FC(F)(F)c1ccccc1-n1c(CN2CCCCC2)n[nH]c1=S	.	.	.	.	22µM	.
C=CCN1C(=O)C(CC(=O)Nc2ccc(OCCC)cc2)N(CCCN2CCN(Cc3ccccc3)CC2)C1=S (stereo not drawn)	10µM	.	.	.	?	.
COc1ccc(C=O)cc1COc1ccc2c(c1)OCO2	?	.	.	.	7.1µM	.
Cc1ccc(NC2=C(N3CCCCC3)C(=O)c3ccccc3C2=O)cc1	.	?	.	?	14.1µM	.
Cc1cc(Br)ccc1SCC(=O)OCC(=O)NC1CC1	79µM	.	.	.	.	.
Cc1nnc(SCC(=O)Nc2cc(S(=O)(=O)N3CCOCC3)ccc2C)s1	.	.	.	.	.	.
COC(=O)/C(C#N)=C/c1ccc(OC(=O)c2ccccn2)cc1	7.08µM	.	?	?	8.91µM	.
SMILES	BAZ2B inh	HP1b chromo inh	CtBP-E1A inh	Six1-Eya2 inh	JMJD2A Tudor	TDP1 block
Cc1cc(OCCCCNC(C)C)cc(C(C)C)c1	?	?	.	.	17.8µM	.
O=C1C(NS(=O)(=O)c2ccccc2)=C(N2CCN(c3ccc(F)cc3)CC2)C(=O)c2ccccc21	4µM	10µM	-88	-77	?	/
O=c1cc(-c2ccc(O)c(O)c2)oc2cc(O)c(C3OC(CO)C(O)C(O)C3O)c(O)c12 (stereo not drawn)	?	.	.	?	25µM	.
Oc1ccc(Br)cc1/C=N/n1c(COc2ccccc2)n[nH]c1=S	.	?	.	.	?	/
CC(C)C[C@H](N)C(=O)N[C@H](C(=O)N[C@@H](CCCN=C(N)N)C(=O)N[C@H](CS)C(=O)NCC(=O)N[C@@H](CCCCN)C(=O)N[C@@H](Cc1cnc[nH]1)C(=O)N[C@@H](CO)C(=O)N[C@@H](CCCN=C(N)N)C(=O)O)C(C)C	/	/	/	/	/	.
O=C(NCCCN1CCN(c2ccccc2F)CC1)c1ccc2nc(CCc3ccccc3)oc2c1	?	.	/	/	?	.
COc1ccc2oc(=O)c(C(=O)N3CCN(C(=O)c4ccco4)CC3)cc2c1	.	.	.	.	79µM	.
Cc1cc(C=O)c(C)n1-c1cccc(C(=O)O)c1	79µM	.	.	.	.	5µM
COc1cccc(/C=N/Nc2ncnc3scc(-c4ccccc4)c23)c1O	13µM	.	.	-93	45µM	.
CC(N)C(=O)NC(C(=O)N1CCCC1C(=O)NC(c1ccccc1)c1ccccc1)C(C)C (stereo not drawn)	.	.	.	.	89µM	.
CCN(CC)Cc1c(C(=O)N/N=C/c2ccccn2)nnn1-c1nonc1N	11.2µM	.	?	?	?	/
